ADAM17 inh – ADAM17 inhibition, QFRET primary screen. P78536. recombinant ADAM17, EDANS/DABCYL FRET peptide cleavage. inhibition, % at 6.95 µM. actives 0.83% (n = 370,000). AID 720648;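 active means inhibition above the mean of compounds lying between control limits plus 3 SD, set per campaign, cut at about 8.5% in these data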;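 further: 0% = DMSO-only wells as the low control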
proKLK7 act – activators of human kallikrein-7 zymogen; activation, % at 7 µM; purified proKLK7, EDANS-DABCYL substrate fluorescence; 100% is mature enzyme control, 0% vehicle; AID 652039; actives 0.9% (n = 370,000);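 active means activation above the mean of all tested compounds plus 3 SD, computed per campaign excluding outliers beyond control limits, cut at about 13% in these data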
Target sequence (P49862 whole entry, looked up): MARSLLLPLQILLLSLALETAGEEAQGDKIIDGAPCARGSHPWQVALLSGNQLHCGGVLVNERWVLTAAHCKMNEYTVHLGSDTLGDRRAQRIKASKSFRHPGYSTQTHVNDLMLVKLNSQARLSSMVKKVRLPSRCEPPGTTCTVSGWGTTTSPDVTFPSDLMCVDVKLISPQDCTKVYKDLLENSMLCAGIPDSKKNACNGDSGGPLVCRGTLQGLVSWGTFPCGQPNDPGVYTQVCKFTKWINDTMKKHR
ADAM10 inh – ADAM10 inhibition, QFRET primary screen. recombinant ADAM10, EDANS/DABCYL FRET peptide cleavage, 3 h. inhibition, % at 7 µM. actives 0.62% (n = 370,000). AID 720582;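 active means inhibition above a per-campaign cutoff equal to the mean of compounds falling between control-based bounds plus 3 SD, cut at about 20% in these data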;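 further: 0% = DMSO wells while the 100% control is not disclosed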
GRIN3A LBD mod – NR3A (human) ligand-binding domain modulation; NR3A LBD differential scanning fluorimetry, Tm shift; 0% = protein alone, 100% = glycine-bound protein; Tm shift relative to glycine control, % at 25 µM; actives 2.5% (n = 340,000);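 active means melting temperature shift of at least 10% of the positive control shift, at one fixed dose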
rCAG binder – r(CAG) repeat RNA binding; TO-PRO-1 dye displacement fluorescence; inhibition, % at 3 µM; actives 1.3% (n = 370,000); AID 651821;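 active means inhibition above the plate cutoff, the mean of all test compounds on that plate plus 3 SD, cut at about 35% in these data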;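 further: 0% = DMSO alone and 100% = 100 µM mitoxantrone as full dye displacement; higher means more dye released from RNA so lower well fluorescence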
AHR act – activators of human aryl hydrocarbon receptor | AID 2796 | actives 2.5% (n = 320,000) | AHR-responsive luciferase reporter cells, luminescence | activation, % at 5 µM; in the data active means activation above about 47%;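 further: 0% = vehicle wells and 100% = reference agonist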
rCAG binder conf – r(CAG) RNA repeat binding, confirmation. shares compounds with rCAG binder. inhibition, % at 3 µM. TO-PRO-1 dye displacement fluorescence. actives 70% (n = 4,300);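 active means inhibition above a per-plate cutoff, the mean inhibition of sample wells plus 3 SD, cut at about 35% in these data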;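 further: loss of TO-PRO-1 fluorescence as compound displaces dye from 1x1 AA loop RNA; 0% = DMSO only wells and 100% = 100 µM mitoxantrone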
dCAG dye counter – disrupts DNA CAG TO-PRO-1 complex, flagging rCAG hits; actives 94% (n = 4,300); shares compounds with rCAG binder; AID 652068; d(CAG) DNA oligo TO-PRO-1 dye displacement, fluorescence; inhibition, % at 3 µM;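 active means inhibition above its plate's cutoff, the mean test-well inhibition plus 3 SD, cut at about 4.8% in these data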;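 further: 0% = DNA dye mix with DMSO and 100% = 100 µM mitoxantrone; hits displace the dye from DNA and so lower well fluorescence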
DNA CAG DR – counter-screen for rCAG binders: inhibitors of DNA CAG TO-PRO-1 complex | shares compounds with rCAG binder | DNA CAG/GTC duplex TO-PRO-1 dye displacement fluorescence | IC50, µM | actives 20% (n = 250) | AID 686960; in the data active means IC50 below about 10 µM
* = called active by the depositor; i = inactive; x = no result given. Shown are actives, neighbours in structure and some others; about 7% of the full set was active somewhere.

SMILES	ADAM17 inh	proKLK7 act	ADAM10 inh	GRIN3A LBD mod	rCAG binder	AHR act	rCAG binder conf	dCAG dye counter	others
COc1cc(/C=C(\C#N)C(=O)NC2CCCCC2)ccc1OCc1ccc(C(=O)O)cc1	-6	0	-21	0	40*	-1	38*	9.2*
COc1cc(/C=C2\C(=N)N3N=C(S(C)(=O)=O)SC3=NC2=O)ccc1OCCOc1ccccc1C	-5	0	-1	7	40*	7	91*	76*
CCOC(=O)C1(C(=O)OCC)CC1c1ccccc1 (stereo not given)	-2	1	-2	-2	-6	1	x	x
Cc1cc(NS(=O)(=O)c2ccc(NC(=O)Cc3ccc(Cl)c(Cl)c3)cc2)no1	3	0	-5	2	49*	x	35*	8.8*
O=C(O)CN1C(=O)/C(=C2\SC(=S)N(C(Cc3ccccc3)C(=O)O)C2=O)c2ccccc21 (stereo not given)	5	0	18	1	69*	-2	47*	12*
COCCn1c(NCc2ccccc2)nc2c1c(=O)[nH]c(=O)n2C	2	0	2	3	-2	4	x	x
COc1ccc([C@H](C)NC[C@H](O)c2ccc(O)c(NC=O)c2)cc1	x	x	x	2	x	-1	x	x
COc1cc(NS(=O)(=O)c2ccc(NC(=O)c3ccc(Cl)cc3Cl)cc2)ncn1	-6	0	-7	-10	19	-1	x	x
COCCCN1C(=O)[C@H](CC(=O)NCC2CCCCC2)[C@]2(C(=O)OC)CCCCC=C12	-3	0	0	x	1	x	x	x
Cc1cc(=O)oc2cc(OCC(=O)NC3(C#N)CCCCC3)ccc12	-193	-4	i	x	1	x	x	x
C=CCN(CC#Cc1ccc(C(F)(F)F)cc1)Cc1ccc(OC)cc1OC	-4	0	-12	x	3	x	x	x
CC1=NN(c2nc(-c3ccc(C)cc3)cs2)C(=O)C1N=Nc1cccc(O)c1 (stereo not given)	0	0	-1	12*	37*	-2	49*	22*
COc1cc(C2C(C#N)=C(N)Oc3c2ccc2ccccc32)ccc1OCC(=O)Nc1ccc(C)cc1 (stereo not given)	2	-16	3	1	38*	10	17	13*
Cc1cccc(NC(=O)CSc2nnc(NC(=O)CN3CCCCC3)s2)c1	5	0	-4	x	4	0	x	x
COC(=O)c1cc(NS(=O)(=O)c2ccc(Cl)c(N3C(=O)c4ccc(C(=O)O)cc4C3=O)c2)cc(C(=O)OC)c1	-5	0	-4	-1	52*	-3	45*	13*
CC1(C(=O)NS(=O)(=O)c2ccc(Cl)cc2)CCN1C(=O)c1ccccc1CCc1ccccc1 (stereo not given)	1	0	-17	x	45*	x	58*	20*
Cc1c(CCC(=O)NCCCCCC(=O)O)c(=O)oc2cc3occ(-c4ccccc4)c3cc12	-21	-1	-48	-3	10	x	x	x
Cc1ccc(NC(=O)C(=O)NCCCN2CC(C(=O)O)CC2=O)cc1 (stereo not given)	6	0	-2	2	1	1	x	x
CCc1cc(C(=O)O)c(NC(=O)C(c2ccccc2)c2ccccc2)s1	-1	-1	0	1	41*	0	36*	8.4*
Cc1ccc(-n2c(=S)sc3c(=O)n(-c4ccc(F)cc4)c(SCC(=O)O)nc32)cc1C	-2	0	-8	4	36*	1	30	6.4*
C[C@@H](/C=C/C(=O)OC(C)(C)C)Sc1ccc(C(C)(C)C)cc1	-2	-1	0	x	0	x	x	x
COCCN1C=C(C(=O)OC)C(c2ccc3c(c2)OCO3)C(C(=O)OC)=C1	-54	-1	-166	-1	-3	0	x	x
COCCCn1c(=O)/c(=C\c2cccc(OC)c2OC)s/c1=C(/C#N)C(=O)Nc1ccc(C(=O)O)cc1	-2	-2	-6	10	52*	6	73*	34*
CCCC(C)(C)C(=O)N1CCC1(C)C(=O)NS(=O)(=O)c1ccc(Br)cc1 (stereo not given)	-5	0	-22	x	18	x	x	x
COc1ccc([C@@H]2CC=C(C(=O)O)[C@H](c3cccc(Cl)c3)N2S(=O)(=O)c2ccc(Cl)cc2)cc1	5	0	12	-13	74*	-1	71*	33*	DNA CAG DR=i
SMILES	ADAM17 inh	proKLK7 act	ADAM10 inh	GRIN3A LBD mod	rCAG binder	AHR act	rCAG binder conf	dCAG dye counter	others
Cc1ccc(-n2ncc3c(=O)[nH]c(SCC(=O)N4CCOCC4)nc32)cc1	-8	0	6	4	5	4	x	x
CN(C)S(=O)(=O)c1cccc(NC(=S)NNC(=O)c2cc3ccccc3cc2O)c1	3	-26	-12	22*	87*	-5	86*	56*
C#CCNC(=O)C[C@@H]1C[C@]2(C(=O)OCC)CCC3=C2N(CCC3)C1=O	-3	0	0	x	1	x	x	x
COC(=O)CSc1nc2ccc(N)cc2s1	-8	0	-10	-3	3	8	x	x
CC1=NN(c2ccc(C)cc2)C(=O)/C1=C/c1ccc(-c2cc([N+](=O)[O-])ccc2O)o1	1	0	10	0	56*	x	64*	34*
NNC(=O)c1cc2ccccc2cc1O	-3	-2	-3	0	41*	9	5	4
CN(C)C(CNc1ncnc2ccccc12)c1c(F)cccc1Cl (stereo not given)	1	0	2	3	-6	21	x	x
COc1ccc2nc(-c3ccco3)c(-c3ccco3)nc2c1	-48	-9	-144	-1	59*	15	32	13*
CCCCCNC(=O)C1C(=O)Nc2ccccc2C(=O)N1c1ccc(OC)cc1 (stereo not given)	-7	2	-28	x	1	x	x	x
C/C(CC(=O)N1CCCC1)=N\NC(=O)c1cc2ccccc2cc1O	-3	-1	-5	-2	38*	6	15	6.2*
CNc1ccc(/C=C(\CCC(=O)O)c2nc3ccccc3s2)cc1[N+](=O)[O-]	5	0	3	25*	78*	2	82*	39*
CCOC(=O)[C@]12CCCCC/C=C\1N(Cc1ccc(OC)cc1)C(=O)[C@H]2CC(=O)NCc1cccs1	7	1	9	x	1	x	x	x
COc1cc([N+](=O)[O-])ccc1NC(=S)NNC(=O)CCC(=O)Nc1ccccc1Cl	3	0	10	7	64*	3	49*	14*

Screening data (PubChem BioAssay)
